Experimental findings from ChEMBL document CHEMBL2218924, “A broad activity screen in support of a chemogenomic map for kinase signalling research and drug discovery” (Biochem J, 2013) are described below.

The target in test [1] is BDNF/NT-3 growth factors receptor (Homo sapiens) (UniProt Q16620). The following applies: at 10 µM.
The target in test [2] is T1, Tyrosine-protein kinase TXK (Homo sapiens) (UniProt P42681).
T1 sequence (whole entry): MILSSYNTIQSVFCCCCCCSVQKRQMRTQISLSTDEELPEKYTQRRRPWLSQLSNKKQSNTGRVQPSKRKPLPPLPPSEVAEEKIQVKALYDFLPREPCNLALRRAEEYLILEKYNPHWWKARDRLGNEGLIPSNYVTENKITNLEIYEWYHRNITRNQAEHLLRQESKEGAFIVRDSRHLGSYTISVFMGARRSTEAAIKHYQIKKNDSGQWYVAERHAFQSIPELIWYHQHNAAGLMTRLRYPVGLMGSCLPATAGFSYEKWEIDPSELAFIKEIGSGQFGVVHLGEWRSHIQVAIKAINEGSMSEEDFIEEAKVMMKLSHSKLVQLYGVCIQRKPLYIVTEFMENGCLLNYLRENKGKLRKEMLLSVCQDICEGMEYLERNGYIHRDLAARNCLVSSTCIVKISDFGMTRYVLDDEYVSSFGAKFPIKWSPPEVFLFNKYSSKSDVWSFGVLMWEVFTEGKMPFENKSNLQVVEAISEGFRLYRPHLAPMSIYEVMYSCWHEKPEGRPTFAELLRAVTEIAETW
The following applies: at 1 µM.

The target of test [3] is T1, Tyrosine-protein kinase TXK (Homo sapiens). The conditions noted are these: at 10 µM.
The target of test [4] is T2, Serine/threonine-protein kinase ULK2 (Homo sapiens) (UniProt Q8IYT8).
T2 sequence (whole entry): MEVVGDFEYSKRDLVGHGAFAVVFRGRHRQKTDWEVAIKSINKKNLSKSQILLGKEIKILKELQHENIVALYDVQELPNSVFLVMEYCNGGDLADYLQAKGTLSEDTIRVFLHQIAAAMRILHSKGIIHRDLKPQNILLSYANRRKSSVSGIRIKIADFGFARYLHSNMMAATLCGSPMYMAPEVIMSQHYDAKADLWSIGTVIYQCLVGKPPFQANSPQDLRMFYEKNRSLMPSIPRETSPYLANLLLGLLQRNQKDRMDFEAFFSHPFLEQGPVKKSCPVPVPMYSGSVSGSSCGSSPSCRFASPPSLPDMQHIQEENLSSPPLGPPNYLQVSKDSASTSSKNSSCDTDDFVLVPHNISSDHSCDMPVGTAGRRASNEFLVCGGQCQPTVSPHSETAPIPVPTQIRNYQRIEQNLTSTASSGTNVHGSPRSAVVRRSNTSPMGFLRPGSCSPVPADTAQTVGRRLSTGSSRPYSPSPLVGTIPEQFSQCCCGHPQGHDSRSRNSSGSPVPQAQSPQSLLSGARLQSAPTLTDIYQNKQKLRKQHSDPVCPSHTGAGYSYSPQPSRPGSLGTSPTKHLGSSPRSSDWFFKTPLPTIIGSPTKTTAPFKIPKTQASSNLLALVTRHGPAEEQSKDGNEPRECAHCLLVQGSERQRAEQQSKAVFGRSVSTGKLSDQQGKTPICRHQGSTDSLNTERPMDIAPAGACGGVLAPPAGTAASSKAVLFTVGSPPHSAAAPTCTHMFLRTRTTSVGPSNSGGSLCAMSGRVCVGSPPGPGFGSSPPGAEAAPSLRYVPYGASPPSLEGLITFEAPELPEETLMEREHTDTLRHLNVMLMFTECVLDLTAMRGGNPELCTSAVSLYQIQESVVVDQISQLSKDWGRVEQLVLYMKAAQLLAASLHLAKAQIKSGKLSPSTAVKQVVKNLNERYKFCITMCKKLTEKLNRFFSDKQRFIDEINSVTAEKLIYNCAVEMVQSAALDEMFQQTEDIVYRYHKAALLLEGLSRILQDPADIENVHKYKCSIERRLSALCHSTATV
The following applies: at 1 µM.

Test [5] has as its target T2, Serine/threonine-protein kinase ULK2 (Homo sapiens). The conditions noted are these: at 10 µM.
The target of test [6] is T3, Serine/threonine-protein kinase ULK3 (Homo sapiens) (UniProt Q6PHR2).
T3 sequence (whole entry): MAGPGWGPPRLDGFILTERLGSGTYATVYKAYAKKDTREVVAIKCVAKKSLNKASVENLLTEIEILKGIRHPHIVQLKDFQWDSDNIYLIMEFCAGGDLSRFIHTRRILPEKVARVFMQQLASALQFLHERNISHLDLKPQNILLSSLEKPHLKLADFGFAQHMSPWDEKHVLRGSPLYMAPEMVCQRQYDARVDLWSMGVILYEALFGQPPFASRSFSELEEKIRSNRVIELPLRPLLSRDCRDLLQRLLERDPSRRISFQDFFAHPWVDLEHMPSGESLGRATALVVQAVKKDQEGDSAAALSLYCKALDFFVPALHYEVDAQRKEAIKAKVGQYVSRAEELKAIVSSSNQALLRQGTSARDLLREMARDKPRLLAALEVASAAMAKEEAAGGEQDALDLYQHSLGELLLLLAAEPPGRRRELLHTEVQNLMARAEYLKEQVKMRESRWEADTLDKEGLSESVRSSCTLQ
The following applies: at 1 µM.

Test [7] has as its target T3, Serine/threonine-protein kinase ULK3 (Homo sapiens). The following applies: at 10 µM.
The target of test [8] is Serine/threonine-protein kinase VRK2 (Homo sapiens) (UniProt Q86Y07). The following applies: at 1 µM.
Test [9] has the same target. The conditions noted are these: at 10 µM.
Test [10] deals with Serine/threonine-protein kinase WNK2 (Homo sapiens) (UniProt Q9Y3S1). The following applies: at 1 µM.
For test [11] the target is unchanged. The following applies: at 10 µM.
Test [12] deals with Serine/threonine-protein kinase WNK3 (Homo sapiens) (UniProt Q9BYP7). The conditions noted are these: at 1 µM.
Test [13] has the same target. The following applies: at 10 µM.
Test [14] concerns the target Tyrosine-protein kinase Yes (Homo sapiens) (UniProt P07947). The conditions noted are these: at 1 µM.
Test [15] shares this target. The conditions noted are these: at 10 µM.
The target in test [16] is T4, Tyrosine-protein kinase ZAP-70 (Homo sapiens) (UniProt P43403).
T4 sequence (whole entry): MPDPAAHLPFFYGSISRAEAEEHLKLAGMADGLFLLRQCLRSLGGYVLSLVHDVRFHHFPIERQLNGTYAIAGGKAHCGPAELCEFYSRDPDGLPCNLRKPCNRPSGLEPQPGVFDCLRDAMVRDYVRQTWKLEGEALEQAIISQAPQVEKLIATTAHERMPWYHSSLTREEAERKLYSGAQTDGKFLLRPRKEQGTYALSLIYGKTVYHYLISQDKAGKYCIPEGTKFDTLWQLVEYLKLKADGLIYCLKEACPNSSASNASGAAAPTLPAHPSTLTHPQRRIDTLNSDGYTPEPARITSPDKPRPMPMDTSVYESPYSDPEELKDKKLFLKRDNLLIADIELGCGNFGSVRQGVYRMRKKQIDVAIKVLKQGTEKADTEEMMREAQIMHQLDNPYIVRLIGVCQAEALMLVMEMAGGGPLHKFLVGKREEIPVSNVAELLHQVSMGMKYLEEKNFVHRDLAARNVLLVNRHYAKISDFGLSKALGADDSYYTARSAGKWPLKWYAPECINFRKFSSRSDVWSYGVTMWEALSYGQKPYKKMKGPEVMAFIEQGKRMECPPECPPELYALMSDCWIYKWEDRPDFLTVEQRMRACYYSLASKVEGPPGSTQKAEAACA
The conditions noted are these: at 1 µM.

In test [17] the target is Death-associated protein kinase 3 (Homo sapiens) (UniProt O43293). The following applies: at 1 µM.
Test [18] shares this target. The following applies: at 10 µM.
Test [19] deals with RAF proto-oncogene serine/threonine-protein kinase (Homo sapiens) (UniProt P04049). The conditions noted are these: at 1 µM.
Test [20] has the same target. The following applies: at 10 µM.

Serine/threonine-protein kinase WNK2 (Homo sapiens), sequence (Q9Y3S1 whole entry): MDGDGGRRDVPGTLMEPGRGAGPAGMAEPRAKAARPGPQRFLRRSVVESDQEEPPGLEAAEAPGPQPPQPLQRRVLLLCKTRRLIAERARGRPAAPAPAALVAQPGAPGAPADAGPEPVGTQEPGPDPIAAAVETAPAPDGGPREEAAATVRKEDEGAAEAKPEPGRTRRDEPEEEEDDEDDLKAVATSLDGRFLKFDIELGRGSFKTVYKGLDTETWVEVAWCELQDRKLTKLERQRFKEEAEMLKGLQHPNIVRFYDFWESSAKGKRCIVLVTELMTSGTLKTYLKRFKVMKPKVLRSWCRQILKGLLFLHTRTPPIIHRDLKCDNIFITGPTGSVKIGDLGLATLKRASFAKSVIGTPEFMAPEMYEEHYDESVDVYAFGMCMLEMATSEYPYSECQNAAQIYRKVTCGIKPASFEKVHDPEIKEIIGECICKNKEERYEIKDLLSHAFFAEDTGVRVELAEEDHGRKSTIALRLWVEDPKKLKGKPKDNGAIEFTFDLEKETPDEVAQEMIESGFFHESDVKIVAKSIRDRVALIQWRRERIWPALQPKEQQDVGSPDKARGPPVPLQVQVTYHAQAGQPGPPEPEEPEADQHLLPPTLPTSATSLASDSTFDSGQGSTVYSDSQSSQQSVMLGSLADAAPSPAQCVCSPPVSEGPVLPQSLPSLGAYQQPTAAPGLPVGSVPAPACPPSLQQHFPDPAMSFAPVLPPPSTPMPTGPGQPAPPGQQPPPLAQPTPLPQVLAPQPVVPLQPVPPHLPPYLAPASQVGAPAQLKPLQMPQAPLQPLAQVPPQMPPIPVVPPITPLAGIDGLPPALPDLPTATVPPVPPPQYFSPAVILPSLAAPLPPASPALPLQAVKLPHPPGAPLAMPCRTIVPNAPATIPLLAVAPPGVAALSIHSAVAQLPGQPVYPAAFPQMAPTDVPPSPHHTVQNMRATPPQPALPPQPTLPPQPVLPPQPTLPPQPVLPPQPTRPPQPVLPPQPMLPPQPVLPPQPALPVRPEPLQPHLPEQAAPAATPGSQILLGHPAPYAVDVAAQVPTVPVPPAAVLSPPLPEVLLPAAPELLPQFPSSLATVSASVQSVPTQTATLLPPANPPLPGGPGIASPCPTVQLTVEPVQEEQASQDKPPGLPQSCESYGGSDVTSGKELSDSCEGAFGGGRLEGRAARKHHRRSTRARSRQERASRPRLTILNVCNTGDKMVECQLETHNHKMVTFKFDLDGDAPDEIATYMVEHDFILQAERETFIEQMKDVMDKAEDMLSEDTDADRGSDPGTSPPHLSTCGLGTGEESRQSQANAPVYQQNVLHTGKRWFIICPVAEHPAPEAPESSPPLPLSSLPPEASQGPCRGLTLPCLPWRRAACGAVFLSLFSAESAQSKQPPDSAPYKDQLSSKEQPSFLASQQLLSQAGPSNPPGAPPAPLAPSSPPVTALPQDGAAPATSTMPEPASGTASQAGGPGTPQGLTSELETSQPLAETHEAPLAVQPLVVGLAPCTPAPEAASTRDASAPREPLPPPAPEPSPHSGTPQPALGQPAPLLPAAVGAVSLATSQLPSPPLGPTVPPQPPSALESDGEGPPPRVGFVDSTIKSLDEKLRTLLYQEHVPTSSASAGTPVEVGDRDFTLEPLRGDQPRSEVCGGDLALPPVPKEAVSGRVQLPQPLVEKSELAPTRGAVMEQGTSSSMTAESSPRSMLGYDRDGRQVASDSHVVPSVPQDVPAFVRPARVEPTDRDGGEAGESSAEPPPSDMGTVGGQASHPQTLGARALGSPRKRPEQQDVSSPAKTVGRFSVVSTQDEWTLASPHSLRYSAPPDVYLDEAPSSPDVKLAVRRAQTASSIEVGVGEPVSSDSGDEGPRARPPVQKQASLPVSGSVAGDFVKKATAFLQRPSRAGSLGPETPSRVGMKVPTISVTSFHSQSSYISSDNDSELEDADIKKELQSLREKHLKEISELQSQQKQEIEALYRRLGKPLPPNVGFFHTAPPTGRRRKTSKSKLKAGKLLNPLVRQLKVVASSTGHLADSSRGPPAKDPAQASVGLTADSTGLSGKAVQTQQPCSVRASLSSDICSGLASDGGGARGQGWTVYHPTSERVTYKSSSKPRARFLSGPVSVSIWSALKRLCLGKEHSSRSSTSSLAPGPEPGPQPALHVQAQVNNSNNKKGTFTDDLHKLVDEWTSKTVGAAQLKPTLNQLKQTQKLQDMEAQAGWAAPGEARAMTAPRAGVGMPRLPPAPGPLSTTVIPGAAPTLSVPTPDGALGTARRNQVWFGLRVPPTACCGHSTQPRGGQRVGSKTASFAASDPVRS
RAF proto-oncogene serine/threonine-protein kinase (Homo sapiens), sequence (P04049 whole entry): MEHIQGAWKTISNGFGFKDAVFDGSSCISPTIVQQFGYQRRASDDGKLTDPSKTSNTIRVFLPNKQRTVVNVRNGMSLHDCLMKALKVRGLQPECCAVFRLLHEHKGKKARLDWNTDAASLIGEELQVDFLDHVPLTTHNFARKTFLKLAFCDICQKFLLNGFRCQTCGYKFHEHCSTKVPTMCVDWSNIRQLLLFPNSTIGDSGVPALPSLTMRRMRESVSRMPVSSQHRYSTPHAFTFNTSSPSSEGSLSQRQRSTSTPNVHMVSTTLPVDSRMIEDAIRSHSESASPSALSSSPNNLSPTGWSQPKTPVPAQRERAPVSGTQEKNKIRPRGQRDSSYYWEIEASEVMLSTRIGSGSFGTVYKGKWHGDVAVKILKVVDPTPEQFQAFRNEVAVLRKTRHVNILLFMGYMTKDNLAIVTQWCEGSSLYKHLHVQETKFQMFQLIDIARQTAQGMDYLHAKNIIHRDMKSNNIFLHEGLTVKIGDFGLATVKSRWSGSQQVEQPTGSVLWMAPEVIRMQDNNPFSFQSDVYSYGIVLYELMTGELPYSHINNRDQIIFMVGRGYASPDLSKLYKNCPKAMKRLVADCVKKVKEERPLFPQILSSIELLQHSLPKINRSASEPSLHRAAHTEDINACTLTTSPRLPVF
BDNF/NT-3 growth factors receptor (Homo sapiens), sequence (Q16620 32-822 limits assumed): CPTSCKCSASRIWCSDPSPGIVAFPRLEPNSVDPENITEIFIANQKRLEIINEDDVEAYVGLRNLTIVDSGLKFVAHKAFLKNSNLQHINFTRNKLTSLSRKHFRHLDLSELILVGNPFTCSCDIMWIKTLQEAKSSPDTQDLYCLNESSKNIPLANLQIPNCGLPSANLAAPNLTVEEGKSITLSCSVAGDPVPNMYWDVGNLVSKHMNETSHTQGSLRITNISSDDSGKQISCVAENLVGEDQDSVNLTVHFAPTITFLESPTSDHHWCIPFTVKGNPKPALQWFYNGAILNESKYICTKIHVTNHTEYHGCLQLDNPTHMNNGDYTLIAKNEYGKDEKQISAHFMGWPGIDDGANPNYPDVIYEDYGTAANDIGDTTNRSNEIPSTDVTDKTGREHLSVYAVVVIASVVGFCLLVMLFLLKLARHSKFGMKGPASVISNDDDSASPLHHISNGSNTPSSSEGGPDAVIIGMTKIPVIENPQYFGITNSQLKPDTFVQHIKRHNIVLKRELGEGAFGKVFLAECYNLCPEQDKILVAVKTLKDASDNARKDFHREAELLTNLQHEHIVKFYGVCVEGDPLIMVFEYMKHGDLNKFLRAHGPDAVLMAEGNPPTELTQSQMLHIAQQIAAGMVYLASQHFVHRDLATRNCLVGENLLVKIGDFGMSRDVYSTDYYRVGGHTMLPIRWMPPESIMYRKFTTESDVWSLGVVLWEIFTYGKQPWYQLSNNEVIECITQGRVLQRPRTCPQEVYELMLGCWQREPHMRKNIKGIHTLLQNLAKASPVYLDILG
Death-associated protein kinase 3 (Homo sapiens), sequence (O43293 whole entry, looked up): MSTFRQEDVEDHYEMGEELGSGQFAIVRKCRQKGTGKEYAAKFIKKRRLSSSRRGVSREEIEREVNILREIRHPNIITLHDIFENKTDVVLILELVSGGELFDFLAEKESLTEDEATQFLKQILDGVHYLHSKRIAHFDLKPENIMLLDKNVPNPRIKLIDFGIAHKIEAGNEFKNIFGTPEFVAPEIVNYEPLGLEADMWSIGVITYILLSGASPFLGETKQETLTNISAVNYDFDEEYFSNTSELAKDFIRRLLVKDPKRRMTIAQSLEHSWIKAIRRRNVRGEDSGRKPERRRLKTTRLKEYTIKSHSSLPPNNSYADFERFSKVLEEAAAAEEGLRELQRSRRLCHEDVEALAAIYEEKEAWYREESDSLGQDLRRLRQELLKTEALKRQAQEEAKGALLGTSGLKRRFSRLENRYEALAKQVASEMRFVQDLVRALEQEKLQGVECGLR
Tyrosine-protein kinase Yes (Homo sapiens), sequence (P07947 2-543 limits assumed): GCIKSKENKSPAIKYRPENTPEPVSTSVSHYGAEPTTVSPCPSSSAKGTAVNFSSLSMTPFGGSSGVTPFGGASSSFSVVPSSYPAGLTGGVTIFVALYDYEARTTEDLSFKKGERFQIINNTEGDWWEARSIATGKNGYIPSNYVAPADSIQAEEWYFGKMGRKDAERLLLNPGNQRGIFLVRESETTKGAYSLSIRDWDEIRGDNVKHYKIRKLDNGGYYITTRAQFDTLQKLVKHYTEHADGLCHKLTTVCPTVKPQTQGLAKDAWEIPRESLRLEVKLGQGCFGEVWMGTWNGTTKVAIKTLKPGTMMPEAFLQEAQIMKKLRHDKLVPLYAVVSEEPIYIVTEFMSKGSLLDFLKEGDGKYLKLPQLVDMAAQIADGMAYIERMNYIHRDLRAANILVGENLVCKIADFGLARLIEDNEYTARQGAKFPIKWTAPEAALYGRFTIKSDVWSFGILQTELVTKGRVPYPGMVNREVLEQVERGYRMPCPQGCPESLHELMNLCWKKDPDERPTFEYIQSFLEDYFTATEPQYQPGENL

On to `CCOc1cc2ncnc(Nc3cccc(Br)c3)c2cc1OCC`, for which the residual activity in test [1] came out at 88%; in [2], 75%; in test [3] it was 24%; in [4], 94%; in test [5], 78%; in [6], 96%. Besides, the residual activity in test [7] is 71%; in test [8], 99% (inactive); in test [9], 74%; in test [10] it was 102% (inactive); in test [11], 79%; in [12], 99% (inactive). Moreover, the residual activity in test [13] is 86%; in [14], 17%; in test [15] it was 2%; in [16], 122%; in [17], 91%; in test [18], 96%. Besides, the results for the residual activity in test [19] and in test [20] were 84% and 71%, respectively.

On to `Oc1n[nH]c2nnc(-c3c(-c4ccccc4)nn4ccccc34)cc12`, for which the residual activity in test [1] is 84%; in [2] it was 73%; in test [3], 67%; in test [4], 91%; in test [5], 91%; in [6] it was 92%. The residual activity in test [7] is 95%; in [8], 89% (inactive); in test [9] it was 82%; in test [10] it was 93% (inactive); in test [11], 86%; in [12], 92% (inactive). Moreover, the residual activity in [13] turned out to be 83%; in test [14], 104%; in test [15] it was 91%; in [16], 105%; in [17], 66%; in [18] it was 48%. The residual activity turned out to be 73% in test [19] and 77% in [20].

Turning to `CC[n+]1c(/C=C/N(C)c2ccccc2)n(-c2ccccc2)c2ccc(-c3nc4ccccc4s3)cc21`, the residual activity in test [1] came out at 61%; in [2], 83%; in test [3], 51%; in test [4], 110%; in test [5], 104%; in [6] it was 112%. Further, the residual activity in [7] was 97%; in test [8] it was 110% (inactive); in test [9], 99%; in test [10], 96% (inactive); in test [11], 35%; in test [12], 100% (inactive). Besides, the residual activity came out at 44% in test [13]; 105% in [14]; 100% in test [15]; 117% in test [16]; 100% in [17]; 73% in [18]. Further, the residual activity was 105% in [19] and 98% in test [20].

As to `CNc1cc2c(Nc3cccc(Br)c3)ncnc2cn1`, the residual activity in [1] worked out at 21%; in [2], 98%; in test [3] it was 64%; in test [4] it was 103%; in test [5], 95%; in test [6], 103%. The residual activity in test [7] is 70%; in test [8], 99% (inactive); in test [9], 91%; in [10], 105% (inactive); in test [11], 89%; in test [12] it was 101% (inactive). Further, the residual activity in test [13] is 91%; in test [14], 67%; in [15], 45%; in test [16] it was 99%; in test [17] it was 84%; in test [18] it was 88%. Also, the figures for the residual activity in test [19] and in test [20] were 80% and 91%, respectively.

In the case of `O=C1NC(=O)/C(=C\c2ccc3nccnc3c2)S1`, the residual activity in test [1] was 94%; in test [2], 100%; in test [3] it was 93%; in [4], 104%; in [5] it was 82%; in test [6], 99%. The residual activity in test [7] is 63%; in test [8], 93% (inactive); in test [9] it was 92%; in test [10] it was 82% (inactive); in test [11], 65%; in [12], 83% (inactive). For the same compound, the residual activity in [13] is 79%; in test [14], 119%; in [15], 102%; in test [16], 109%; in test [17] it was 71%; in test [18], 21%. For the same compound, the residual activity in test [19] came out at 73%; in test [20] it was 44%.

In the case of `Oc1ccc(Nc2nc(-c3ccc(Cl)cc3)cs2)cc1`, the residual activity in test [1] turned out to be 78%; in test [2], 97%; in test [3], 79%; in [4], 118%; in test [5], 105%; in test [6], 96%. In addition, the residual activity in test [7] is 102%; in [8], 98% (inactive); in test [9], 102%; in test [10], 117% (inactive); in [11], 99%; in test [12] it was 109% (inactive). The residual activity was determined as 91% in test [13]; 123% in test [14]; 92% in test [15]; 115% in test [16]; 110% in test [17]; 133% in test [18]. Moreover, the residual activity in [19] and in test [20] was 84% in each case.

In general, residual activity refers to the signal under treatment as a percentage of the control signal.
